Bioassay records deposited in PubChem BioAssay by several laboratories.
An excerpt weighted towards active compounds, which were near 32% of everything screened.
CYP2C19 inhib: blocks human cytochrome P450 2C19 | P33261 | CYP2C19 Supersomes, luciferin-H EGE luminescence, 30 min | inhibition, % at 5 µM | 21% of 96,000 active;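 active = CYP2C19 inhibition above a set limit at 5 µM in the primary screen, cut at about 50% in these data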;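 also: plate controls were negative control wells for no effect and 2.5 mM tranylcypromine positive control for full effect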
Target sequence (P33261 whole entry, looked up): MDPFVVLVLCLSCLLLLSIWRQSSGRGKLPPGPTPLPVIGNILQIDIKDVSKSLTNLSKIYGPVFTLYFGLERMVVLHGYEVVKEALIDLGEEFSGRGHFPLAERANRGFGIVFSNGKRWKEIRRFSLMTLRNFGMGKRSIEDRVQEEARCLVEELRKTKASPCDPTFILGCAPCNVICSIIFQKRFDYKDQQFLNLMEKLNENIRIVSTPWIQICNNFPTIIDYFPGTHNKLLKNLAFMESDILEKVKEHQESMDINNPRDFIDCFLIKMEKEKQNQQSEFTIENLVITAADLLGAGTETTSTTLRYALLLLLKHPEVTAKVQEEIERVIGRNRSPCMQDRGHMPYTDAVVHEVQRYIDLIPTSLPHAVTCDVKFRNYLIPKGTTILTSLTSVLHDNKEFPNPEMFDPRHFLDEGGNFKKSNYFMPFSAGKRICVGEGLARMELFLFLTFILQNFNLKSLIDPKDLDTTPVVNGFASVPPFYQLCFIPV
PostGolgi ctrl: growth of the yeast control strain, post-Golgi counter-screen; efflux-deficient yeast background strain, growth absorbance A615, 16 h; inhibition, % at 10 µM; 5% of 98,000 active; AID 738
CYP2C9 act: increases human cytochrome P450 2C9 activity; 1.4% of 96,000 active; activation factor at 5 µM; AID 1024; recombinant CYP2C9, luciferin-H conversion, luminescence; hits give high values; factor 1 = untreated enzyme, 0 = blocked; P11712;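 active = activation factor of 2 or more for CYP2C9 at a 5 µM dose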;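 also: 0 = sulfaphenazole-blocked wells and 1 = vehicle-only wells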
CYP2C19 activ: activators of human cytochrome P450 2C19 | 96,000 tested, under 10 active | activation factor at 5 µM | recombinant CYP2C19, luciferin-H EGE luminescence; hits give high values; 0 = fully inhibited enzyme, 1 = untreated enzyme | P33261;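 active = activation factor of at least 2 at 5 µM in the primary screen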;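 also: 0 = wells with 2.5 mM tranylcypromine and 1 = vehicle-only wells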
PostGolgi yeast: growth inhibition of a yeast mutant, post-Golgi transport screen; AID 739; 0.9% of 98,000 active; inhibition, % at 10 µM; post-Golgi transport phenotypic cell assay;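 also: yeast cells grown in 1536-well plates; yeast grown about 18 h at 30C before absorbance read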
CYP2C9 inh: human CYP2C9 inhibition; P11712; CYP2C9 Supersomes, luciferin-H conversion, luminescence; inhibition, % at 5 µM; 20% of 96,000 active;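 active = blocking of liver enzyme CYP2C9 beyond about 50% at 5 µM, limit read from the data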
The depositor's hits bear a star; . = no result shown. Rule as the data show it, unless noted: active = inhibition above about 30%; inactive = the rest.

SMILES	CYP2C19 inhib	PostGolgi ctrl	CYP2C9 act	CYP2C19 activ	PostGolgi yeast	CYP2C9 inh
CCOC(=O)N1CCC(NC(=O)c2ccc3c(c2)N(Cc2ccc(C)cc2)CCS3)CC1	4	11	0.6	1	-6	38
Cc1cc(C)c2c(CC(=O)Nc3nccs3)coc2c1	12	6	0.8	0.9	-1	20
O=P1(Nn2cnnc2)C=C(c2ccccc2)OC(c2ccccc2)=C1	-4	22	1.2	1	9	-22
COc1ccc(CC(=O)Nc2c3c(nn2-c2cccc(C)c2C)CS(=O)C3)cc1 (stereo not drawn)	94*	10	0.6	0.1	1	38
Cc1cc(Cl)c(S(=O)(=O)N2CCN(c3ccc(F)cc3)CC2)cc1OCC(=O)NC1CCCCC1	83*	3	0	0.2	3	96*
O=C(COc1ccccc1)NCc1ccccc1	74*	1	0.9	0.3	-10	9
COCCNc1cc(C)c(C#N)c2nc3ccccc3n12	18	-8	0.6	0.8	-8	44
O=C(OCC(=O)N(C1CCCCC1)C1CCCCC1)c1ccncc1	99*	5	0.3	0	12	65*
COc1ccc(NC(=O)N2CCCC(c3nc(-c4ccc(C(C)C)cc4)no3)C2)cc1 (stereo not drawn)	36	24	0.3	0.6	-9	67*
O=c1c(-c2ccnn2-c2ccccc2F)cnc2n1CCS2	58*	-3	0.9	0.4	0	12
COc1ccc(C2=NOC(C(=O)NCc3ccc(F)cc3)C2)cc1OC (stereo not drawn)	46	4	0.9	0.5	3	6
N#CCCCSC1=C(C#N)C(c2ccccc2Cl)CC(=O)N1 (stereo not drawn)	88*	0	0.7	0.1	5	35
Cc1noc(C)c1CSc1nnc2sc3ccccc3n12	78*	-2	1	0.2	-1	2
Cc1nc(N2CCN(C(c3ccccc3)c3ccccc3)CC2)nc2c1C(=O)CCC2	8	.	0.9	0.9	.	10
CCC1CCCCN1C(=O)CSc1nnc(-c2c[nH]c3ccccc23)o1 (stereo not drawn)	91*	13	1.6	0.1	-19	-62
Cn1c(SCc2ccccc2)nnc1-c1ccc2c(c1)OCO2	88*	20	1.1	0.1	5	-8
N#CC1=C2SCN(Cc3ccco3)CN2C(=O)CC1c1c(F)cccc1Cl (stereo not drawn)	3	4	0.8	1	5	23
CCOc1ccc(-c2n[nH]c(C)c2-c2ccccc2OC)c(O)c1	47	19	0.8	0.5	-6	20
COc1ccc(C2(CNC(=O)Cc3ccc(OC)c(OC)c3)CCOCC2)cc1	-11	4	1.2	1.1	4	-17
CC(=O)Nc1ccc(NC(=O)CSc2ncnn2-c2ccccc2)cc1	28	-7	0.8	0.7	15	24
O=C(COc1ccccc1)Nc1nc(-c2ccc(S(=O)(=O)N3CCOCC3)cc2)cs1	24	5	0.2	0.8	6	78*
CC1(C)Cc2c(sc3c4nnnn4c4nnnn4c23)CO1	7	13	0.9	0.9	9	7
CCCn1c(SCC(=O)N2CCCc3ccccc32)nnc1-c1ccco1	52*	36*	1	0.5	-7	0
Cc1cccc(C(=O)NC2CC3CCCC(C2)N3C(=O)NC2CCCCC2)c1 (stereo not drawn)	48	-2	0.5	0.5	0	49
Cc1ccc(-c2noc(C3CCN(C(=O)Nc4ccc(C#N)cc4)CC3)n2)o1	83*	20	0.4	0.2	-10	61*
SMILES	CYP2C19 inhib	PostGolgi ctrl	CYP2C9 act	CYP2C19 activ	PostGolgi yeast	CYP2C9 inh
COc1ccc(Nc2nnc(SCc3cc([N+](=O)[O-])cc4c3OCOC4)s2)cc1	37	14	0.1	0.6	5	94*
Cc1ccc(-n2c(Cc3ccccc3)nnc2SCC(=O)NNC(=O)Cc2ccccc2)cc1	22	-9	0.6	0.8	0	41
O=C(O)c1ccc(CNc2ccccc2C(=O)O)cc1	-2	9	1	1	-7	0
CC/C(=N\NS(C)(=O)=O)c1ccccc1	10	3	1.2	0.9	2	-20
COc1ccc(-c2cc(C(=O)NCC(C)C)no2)cc1	-3	0	1	1	-8	4
O=C1C2ON(c3ccccc3)C(c3cccnc3)C2C(=O)N1c1ccccc1 (stereo not drawn)	-1	7	1	1	14	-2
N#CC(C(=O)NCc1ccccc1)c1nc2ccccc2nc1N1CCCC1 (stereo not drawn)	20	-6	0.7	0.8	-2	32
Clc1ccccc1-c1nnc2sc(-c3ccc4c(c3)OCO4)nn12	16	11	0.6	0.8	4	44
O=C(c1ccc([N+](=O)[O-])cc1)N(C1=NCCCCS1)c1ccccc1	5	9	1	1	13	-1
Cc1ccc(NC(=O)N(Cc2ccco2)C(C)c2ccco2)cc1C (stereo not drawn)	34	12	0.7	0.7	-2	30
CCC(C)(C)n1nnnc1C(c1cc2ccc(OC)cc2[nH]c1=O)N1CCN(C2CCCCC2)CC1 (stereo not drawn)	-3	5	0.9	1	0	6
O=C(O)C(CCCCN1C(=O)c2ccccc2C1=O)N1C(=O)c2ccccc2C1=O (stereo not drawn)	2	-3	0.7	1	-4	35
CC(=O)c1ccc(NC(=O)CSc2nccn2CCc2ccccc2)cc1	53*	18	0.5	0.5	-5	45
Cn1cc(SCC(=O)N2CCCc3ccccc32)c2ccccc21	98*	15	0.8	0	-1	18
Cc1ccc(C)c2c1cc(C)c1nnc(SCc3ccccn3)n12	39	90*	0.8	0.6	36*	17
CCCS(=O)(=O)NCCc1cc2c(OC)ccc(OC)c2[nH]c1=O	13	0	1.1	0.9	18	-12
COC(=O)CCC(=O)c1oc2ccc(Cl)cc2c1NC(=O)CCCN1C(=O)c2ccccc2C1=O	67*	6	0.2	0.3	1	80*
CCOC(=O)N1CCC(NS(=O)(=O)c2cc(Br)cc3c2N(C(=O)CC)CC3)CC1	21	4	1	0.8	20	3
Cc1ccccc1N1CCN(Cc2c[nH]c3ccccc23)CC1	56*	-10	0.8	0.4	8	20
COc1ccc(NC(=O)Cc2nnc(SCC(=O)Nc3cc(C)ccc3OC)n2C)cc1	95*	10	1.2	0.1	16	-16
CCCCn1c(SCC(N)=O)nc2c(sc3ccccc32)c1=O	29	30	0.8	0.7	-4	24
CCCS(=O)(=O)N1CCCC(C(=O)NCCCN2CCN(c3ccc(F)cc3)CC2)C1 (stereo not drawn)	7	8	2.7*	0.9	1	-169
c1ccc(OCCOCCSc2ncccn2)cc1	46	10	0.9	0.5	4	5
